Measured values reported in PubChem BioAssay AID434961 (Broad Institute, 2010).
Screen size: about 7,700 compounds; about 15 (0.2%) were called active. About 6% were inconclusive and are not listed.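 Rule for the calls: active = more than half of replicate wells with inhibition above about 18% (limit read from the data, passing the limit was not always enough); inconclusive = exactly half of replicate wells above that limit; inactive = fewer than half of replicates above it.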 For the sample, actives were picked, then their nearest neighbours and some compounds at random.

Target: Regulator of chromosome condensation (Homo sapiens) + GTP-binding nuclear protein Ran (Homo sapiens) + Importin subunit beta-1 (Homo sapiens) (UniProt P18754+P62826+Q14974)
Assay: RanGTP/importin-beta interaction disruptors – biochemical, CFP-Ran/YFP-importin-beta FRET, RCC1, cell-free, primary screen (AID 434961);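 note: 0% = DMSO wells and 100% inhibition = RanGDP control wells on each plate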
Details: active compounds read high, concentration not given here

SMILES	inhibition
C[C@H](CO)N1C[C@H](C)[C@H](CN(C)C)Oc2c(NC(=O)Nc3ccc(C(F)(F)F)cc3)cccc2C1=O	-2.27% (inactive)
CNC[C@H]1Oc2ccc(NC(=O)NC(C)C)cc2CC(=O)N([C@H](C)CO)C[C@H]1C	-4.07% (inactive)
C[C@@H]1CN([C@@H](C)CO)C(=O)CCCn2cc(nn2)CO[C@H]1CN(C)C(=O)Nc1ccc(-c2cccs2)cc1	-3.35% (inactive)
Cc1noc(C)c1NC(=O)Nc1ccc2c(c1)C(=O)N([C@H](C)CO)C[C@@H](C)[C@@H](CN(C)C(=O)Nc1c(C)noc1C)OCCCC[C@@H](C)O2	20.4% (active)
C[C@H](CO)N1C[C@H](C)[C@H](CN(C)Cc2ccc3c(c2)OCO3)Oc2ccc(NC(=O)Nc3ccc(F)cc3)cc2CC1=O	1.05% (inactive)
COc1ccc(S(=O)(=O)N(C)C[C@H]2Oc3c(NC(=O)C4CC4)cccc3C(=O)N([C@@H](C)CO)C[C@@H]2C)cc1	-1.54% (inactive)
C[C@@H]1CCCCO[C@@H](CN(C)S(=O)(=O)c2cccs2)[C@H](C)CN([C@H](C)CO)C(=O)c2cc(NS(C)(=O)=O)ccc2O1	-1.23% (inactive)
C[C@@H]1CN([C@H](C)CO)C(=O)c2cc(NS(=O)(=O)c3cn(C)cn3)ccc2O[C@H]1CN(C)C(=O)Nc1ccc(F)cc1	9.51% (inactive)
C[C@@H]1CN([C@H](C)CO)C(=O)c2cc(NC(=O)Nc3ccccc3)ccc2O[C@@H](C)CCCCO[C@H]1CN(C)S(=O)(=O)c1ccc(F)cc1	4.18% (inactive)
COc1ccc(CN(C)C[C@@H]2Oc3ccc(NC(=O)Nc4ccc(C(F)(F)F)cc4)cc3CC(=O)N([C@H](C)CO)C[C@@H]2C)cc1	1.78% (inactive)
C[C@@H]1CN([C@@H](C)CO)C(=O)c2cccc(NS(=O)(=O)c3cccs3)c2O[C@@H]1CN(C)Cc1ccc(C(=O)O)cc1	-3.95% (inactive)
C[C@H](CO)N1C[C@H](C)[C@@H](CN(C)Cc2ccc(Cl)c(Cl)c2)Oc2c(NS(=O)(=O)c3cccs3)cccc2C1=O	3.33% (inactive)
C[C@@H]1CCCCO[C@@H](CN(C)Cc2ccncc2)[C@H](C)CN([C@@H](C)CO)C(=O)c2cc(NC(=O)c3ccncc3)ccc2O1	5.19% (inactive)
C[C@H](CO)N1C[C@H](C)[C@@H](CN(C)C(=O)Nc2cccc3ccccc23)Oc2ccc(NC(=O)NC3CCCCC3)cc2CC1=O	-2.7% (inactive)
C[C@H](CO)N1C[C@H](C)[C@H](CN(C)Cc2ccc(Cl)c(Cl)c2)Oc2c(NS(=O)(=O)c3cn(C)cn3)cccc2C1=O	-0.00607% (inactive)
C[C@@H]1CCCCO[C@@H](CN(C)C(=O)CCC(F)(F)F)[C@H](C)CN([C@@H](C)CO)C(=O)c2cc(NC(=O)CCC(F)(F)F)ccc2O1	-1.98% (inactive)
CNC[C@H]1OCCCC[C@@H](C)Oc2ccc(N)cc2C(=O)N([C@H](C)CO)C[C@@H]1C	7.03% (inactive)
C[C@@H]1CN([C@@H](C)CO)C(=O)c2cccc(NS(C)(=O)=O)c2O[C@@H]1CN(C)Cc1ccncc1	0.304% (inactive)
C[C@@H]1CN([C@H](C)CO)C(=O)Cc2cc(NC(=O)Nc3ccccc3)ccc2O[C@@H]1CN(C)C(=O)Nc1ccc(C(F)(F)F)cc1	-1.14% (inactive)

SMILES	inhibition
C[C@@H]1CN([C@H](C)CO)C(=O)Cc2cc(NS(=O)(=O)c3cn(C)cn3)ccc2O[C@H]1CN(C)CC1CC1	1.45% (inactive)
C[C@@H]1CN([C@H](C)CO)C(=O)c2cc(NC(=O)Cc3ccccc3)ccc2O[C@@H]1CN(C)C(=O)NC1CCCCC1	1.32% (inactive)
C[C@@H]1CN([C@@H](C)CO)C(=O)c2cc(NC(=O)Nc3ccc4c(c3)OCO4)ccc2O[C@@H]1CN(C)Cc1ccc(C(=O)O)cc1	-3.71% (inactive)
C[C@H](CO)N1C[C@H](C)[C@H](CN(C)C(=O)OCc2ccccc2)OCc2cn(nn2)CCCC1=O	1.83% (inactive)
C[C@@H]1CCCCO[C@@H](CN(C)S(C)(=O)=O)[C@H](C)CN([C@H](C)CO)C(=O)c2cc(NS(=O)(=O)c3ccccc3)ccc2O1	-0.778% (inactive)
C[C@H]1CCCCO[C@H](CN(C)Cc2ccc3c(c2)OCO3)[C@@H](C)CN([C@@H](C)CO)C(=O)c2cc(NC(=O)CCCN(C)C)ccc2O1	-3.94% (inactive)
COc1ccc(CN(C)C[C@H]2Oc3ccc(NC(=O)Cc4cn(C)c5ccccc45)cc3C(=O)N([C@H](C)CO)C[C@H]2C)cc1	-2.11% (inactive)
C[C@@H]1CN([C@@H](C)CO)C(=O)Cc2cc(NS(=O)(=O)c3cn(C)cn3)ccc2O[C@H]1CN(C)S(=O)(=O)c1ccc(Cl)cc1	-7.4% (inactive)
C[C@H](CO)N1C[C@H](C)[C@H](CN(C)Cc2ccc3c(c2)OCO3)Oc2ccc(NC(=O)CCC(F)(F)F)cc2CC1=O	0.912% (inactive)
C[C@H]1CN([C@@H](C)CO)C(=O)c2cccc(NC(=O)c3ccc(-c4nccs4)cc3)c2O[C@H]1CN(C)CC1CC1	1.58% (inactive)
Cc1noc(C)c1NC(=O)N(C)C[C@H]1Oc2ccc(N(C)C)cc2CC(=O)N([C@@H](C)CO)C[C@H]1C	-0.258% (inactive)
C[C@@H]1CCCCO[C@@H](CN(C)S(=O)(=O)c2ccc(F)cc2)[C@@H](C)CN([C@@H](C)CO)C(=O)c2cc(NC(=O)C3CCCCC3)ccc2O1	2.57% (inactive)
C[C@H]1CCCCO[C@H](CN(C)Cc2ccc(C(=O)O)cc2)[C@@H](C)CN([C@@H](C)CO)C(=O)c2cc(NC(=O)Nc3ccc(F)cc3)ccc2O1	5.7% (inactive)
C[C@@H]1CN([C@@H](C)CO)C(=O)c2cc(NC(=O)CCCN(C)C)ccc2O[C@@H](C)CCCCO[C@H]1CN(C)Cc1ccc2c(c1)OCO2	7.22% (inactive)
Cc1noc(C)c1NC(=O)N(C)C[C@@H]1OCCCC[C@@H](C)Oc2ccc(NC(=O)Cc3ccccc3)cc2C(=O)N([C@@H](C)CO)C[C@@H]1C	4.99% (inactive)
COc1ccc(CN(C)C[C@H]2Oc3ccc(NC(=O)Nc4c(C)noc4C)cc3CC(=O)N([C@H](C)CO)C[C@@H]2C)cc1	-6.52% (inactive)
C[C@H]1CCCCO[C@H](CN(C)C(=O)CCC(F)(F)F)[C@@H](C)CN([C@@H](C)CO)C(=O)c2cc(NC(=O)CCC(F)(F)F)ccc2O1	4.31% (inactive)
C[C@@H]1CN([C@@H](C)CO)C(=O)Cc2cc(NC(=O)c3ccncc3)ccc2O[C@H]1CN(C)C(=O)Nc1ccccc1	3.73% (inactive)
COC(=O)N(C)C[C@H]1OCc2cn(nn2)CCCC(=O)N([C@@H](C)CO)C[C@H]1C	18.2% (active)

SMILES	inhibition
Cc1noc(C)c1NC(=O)Nc1ccc2c(c1)C(=O)N([C@H](C)CO)C[C@H](C)[C@H](CN(C)C(=O)Nc1c(C)noc1C)OCCCC[C@H](C)O2	-1.94% (inactive)
Cc1noc(C)c1NC(=O)Nc1ccc2c(c1)CC(=O)N([C@@H](C)CO)C[C@H](C)[C@@H](CN(C)S(=O)(=O)c1cccs1)O2	0.0231% (inactive)
CC(C)NC(=O)Nc1ccc2c(c1)C(=O)N([C@H](C)CO)C[C@H](C)[C@@H](CN(C)Cc1ccc(C(=O)O)cc1)OCCCC[C@@H](C)O2	2.11% (inactive)
C[C@@H]1CN([C@H](C)CO)C(=O)Cc2cc(NC(=O)Nc3ccccc3)ccc2O[C@H]1CN(C)CC1CC1	-1.7% (inactive)
C[C@H]1CN([C@@H](C)CO)C(=O)Cc2cc(NC(=O)Cc3ccccc3)ccc2O[C@@H]1CN(C)S(=O)(=O)c1cccs1	-0.944% (inactive)
CNC[C@H]1Oc2c(NC(=O)Nc3c(C)noc3C)cccc2C(=O)N([C@@H](C)CO)C[C@H]1C	1.31% (inactive)
C[C@H](CO)N1C[C@H](C)[C@@H](CN(C)C(=O)Nc2ccc3c(c2)OCO3)Oc2ccc(N(C)C)cc2C1=O	-2.04% (inactive)
C[C@H]1CN([C@@H](C)CO)C(=O)c2cccc(NS(=O)(=O)c3cn(C)cn3)c2O[C@@H]1CN(C)C	0.914% (inactive)
C[C@@H]1CCCCO[C@H](CN(C)Cc2ccncc2)[C@H](C)CN([C@H](C)CO)C(=O)c2cc(NC(=O)c3ccncc3)ccc2O1	-0.929% (inactive)
C[C@@H]1CN([C@H](C)CO)C(=O)c2cc(NC(=O)C3CC3)ccc2O[C@H]1CN(C)Cc1ccc(Cl)c(Cl)c1	0.993% (inactive)
C[C@H](CO)N1C[C@H](C)[C@@H](CN(C)S(=O)(=O)c2ccccc2)Oc2ccc(NC(=O)NC3CCCCC3)cc2C1=O	3.44% (inactive)
C[C@@H]1CN([C@H](C)CO)C(=O)c2cc(NS(=O)(=O)c3cn(C)cn3)ccc2O[C@@H](C)CCCCO[C@@H]1CN(C)C	-0.00982% (inactive)
CNC[C@H]1OCCCC[C@H](C)Oc2ccc(NS(=O)(=O)c3cccs3)cc2C(=O)N([C@@H](C)CO)C[C@@H]1C	1.28% (inactive)
Cc1noc(C)c1NC(=O)N(C)C[C@@H]1Oc2ccc(NC(=O)C3CC3)cc2CC(=O)N([C@@H](C)CO)C[C@H]1C	3.34% (inactive)
C[C@H]1CN([C@@H](C)CO)C(=O)c2cccc(NS(=O)(=O)c3ccc(Cl)cc3)c2O[C@@H]1CN(C)C(=O)Nc1ccc(F)cc1	0.723% (inactive)
C[C@H](CO)N1C[C@H](C)[C@H](CN(C)C(=O)Nc2ccccc2)Oc2ccc(NC(=O)Cc3cn(C)c4ccccc34)cc2CC1=O	2.8% (inactive)
C[C@@H]1CCCCO[C@@H](CN(C)S(=O)(=O)c2cn(C)cn2)[C@H](C)CN([C@@H](C)CO)C(=O)c2cc(NC(=O)c3ccccc3)ccc2O1	1.13% (inactive)
C[C@@H]1CN([C@H](C)CO)C(=O)c2cccc(NS(=O)(=O)c3cn(C)cn3)c2O[C@H]1CN(C)C	-0.231% (inactive)
